# Test results as given in PubChem BioAssay AID504660 (National Center for Advancing Translational Sciences (NCATS), 2011).
# Screen size: about 360,000 compounds; about 3,700 (1%) were called active. This is one part of a sample in which actives are shown more often than they occur. Unmarked numbers belong to inactive results. No stated cut-off is given here; in the data, active means activation above about 30%; inactive means the rest.
# Biological target: D(1A) dopamine receptor (Homo sapiens) (UniProt P21728)
# Sequence (P21728 whole entry, looked up): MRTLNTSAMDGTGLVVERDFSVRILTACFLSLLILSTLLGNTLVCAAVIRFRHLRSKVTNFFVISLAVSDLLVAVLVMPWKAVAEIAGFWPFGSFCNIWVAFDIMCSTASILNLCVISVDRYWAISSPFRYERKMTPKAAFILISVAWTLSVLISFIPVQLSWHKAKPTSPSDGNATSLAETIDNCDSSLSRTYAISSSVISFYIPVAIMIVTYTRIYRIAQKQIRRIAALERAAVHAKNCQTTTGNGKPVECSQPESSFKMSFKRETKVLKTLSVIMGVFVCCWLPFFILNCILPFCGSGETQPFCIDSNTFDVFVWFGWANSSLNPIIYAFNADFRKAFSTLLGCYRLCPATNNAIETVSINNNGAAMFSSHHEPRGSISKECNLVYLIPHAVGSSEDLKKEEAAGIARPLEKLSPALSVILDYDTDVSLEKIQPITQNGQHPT
# Test: Allosteric Agonists of the Human D1 Dopamine Receptor: qHTS; further: 0% is about no effect
# Details: HEK293 T-REx D1 cells, calcium flux, agonist mode; at 2 µM; active compounds read high
# Procedure, shortened: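 Agonism was scored from calcium flux recorded over 180 s (1 read/s) after pintool compound addition, following a 10-cycle baseline. Cells were inducible force-coupled HEK293 TREx D1, plated overnight at 30 C and loaded with no-wash calcium dye.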
row,SMILES,activation
1,Nc1nonc1-n1nnc(C(=O)N/N=C/c2ccc(Cl)cc2)c1-c1ccc2c(c1)OCO2,94.3% (active)
2,Cc1ccc2c(=O)cc(C(=O)Nc3sc4c(c3C(=O)NCc3cccnc3)CCCC4)oc2c1,1.62%
3,COc1ccc(CCNC(=O)CCCn2c(=O)c3ccccc3n(Cc3ccc(C)cc3)c2=O)cc1OC,-2.01%
4,CCOc1ccc(CNCCSc2nnnn2C)cc1,-0.463%
5,O=C(Nc1cccc2cccnc12)C(F)(F)F,0.559%
6,CC1CCCN(Cc2c(O)ccc3c(=O)c(Oc4ccc(C(C)(C)C)cc4)c(C(F)(F)F)oc23)C1 (stereo not given),-1.8%
7,Cc1cccc(NC(=O)c2cccc(C(=O)Nc3cccc(C)c3C)n2)c1C,2.25%
8,COc1ccc(CCC(=O)NCCc2csc(-c3ccc(Cl)cc3)n2)cc1,5.93%
9,CCc1ccc(NC(=O)CCCc2nnc3n(CCCOC)c(=O)c4sccc4n23)cc1,2.87%
10,CCCn1c2ccccc2c2cnn(CC(=O)NCCCOC(C)C)c(=O)c21,-0.0904%
11,COc1ccc(CNC(=O)Cn2nnc(-c3ccc(S(C)(=O)=O)cc3)n2)cc1,-0.202%
12,COc1cc(CNCCSc2nnnn2C)ccc1OCc1c(F)cccc1Cl,5.58%
13,Cc1ccc(-c2cc(C(F)(F)F)c(C#N)c(SCC(=O)Nc3ccccc3)n2)cc1,76.6% (active)
14,O=S(=O)(Nc1ccccc1N1CCOCC1)c1ccc(Cl)s1,0.142%
15,Cc1ccccc1CNC(=O)C(=O)NCC(c1cccs1)S(=O)(=O)c1cccs1 (stereo not given),25.2%
16,CCOc1ccc(N(CC)S(=O)(=O)N2CCCC(C(=O)NCc3ccc(SC)cc3)C2)cc1 (stereo not given),15.3%
17,Cc1c(CCOC(=O)CC23CC4CC(CC(C)(C4)C2)C3)sc[n+]1Cc1ccc([N+](=O)[O-])cc1,35.6% (active)
18,CCn1c(=O)c(=O)n(CC)c2cc(N3CCCCC3)c(NC(=O)c3cccc(F)c3)cc21,-0.479%
19,CCn1cc(C(=O)NCc2ccc(C)cc2)c(=O)c2cc(S(=O)(=O)N3CCc4ccccc4C3)ccc21,-1.37%
20,CCN(Cc1ccccc1)C(=O)c1cn(-c2cccc(OC)c2)c(=O)c2ccccc12,0.204%
21,Cc1ccc(O)c(/C=N/NC(=O)COc2ccc3c(C)cc(=O)oc3c2)c1,3.75%
22,COc1ccc(C2COC(=O)C2=N)c(NC(=O)c2ccccc2)c1 (stereo not given),0.266%
23,CC1=C(C(=O)OCC(C)C)C(c2ccc(OCc3ccccc3)cc2)N2C(=O)CCSC2=N1 (stereo not given),13.9%

row,SMILES,activation
1,COc1cc(CNC2CCCCC2)c(Br)cc1OC1CCCC1,10.2%
2,O=C(CCOc1ccccc1)N(Cc1cccnc1)c1nc2ccc(Cl)cc2s1,2.39%
3,COc1cc(CNC2CCCC2)c(Br)cc1OCc1ccccc1,42.3% (active)
4,COc1cc(NC(=O)c2ccccc2NS(=O)(=O)c2ccc(Cl)s2)cc(OC)c1,32.7% (active)
5,COc1cc(NC(=O)c2cc3ccc4cccnc4c3[nH]2)cc(OC)c1OC,-0.0279%
6,CCc1cccc(NC(=O)c2cnc(N3CCOCC3)c3ccccc23)c1,-0.292%
7,N#CC1(NC(=O)COC(=O)CCN=C2NS(=O)(=O)c3ccccc32)CCCCC1,4.55%
8,COc1ccc(CCNCc2c(C(=O)O)c(C)n(Cc3cccc(C)c3)c2C)cc1OC,1.85%
9,COc1ccc(NC(=O)Cn2c(=O)cc(C)c3c(C)nn(-c4cccc(Cl)c4C)c32)cc1OC,0.131%
10,COCCNC(=O)c1ccc(Cn2c(SCC(=O)NCC3CCCO3)nc3ccc(Br)cc3c2=O)cc1 (stereo not given),2.13%
11,Cc1ccc(C)c(CN2CCC(CNC(=O)Nc3ccc(C)c(F)c3)CC2)c1,26.2%
12,NS(=O)(=O)c1ccc(NC(=O)COC(=O)c2c3c(nc4ccccc24)/C(=C\c2ccc4c(c2)OCO4)CCC3)cc1,59.4% (active)
13,Cc1ccc(NC(=O)c2oc3ccccc3c2NC(=O)Cc2cccs2)cc1,5.67%
14,Cc1cc(C)cc(NC(c2nnc(-c3cccc(F)c3)o2)c2ccc(F)cc2Cl)c1 (stereo not given),2.35%
15,CC(CCc1ccccc1)NC(=O)COC(=O)c1ccc(F)cc1 (stereo not given),10.8%
16,Cn1c(=O)[nH]c(=O)c2c1nc(NCCc1ccccc1)n2Cc1ccc(F)cc1,-2.2%
17,CCCCCOC(=O)c1ccc(N2C(=O)C3C4C=CC(C4)C3C2=O)cc1 (stereo not given),19.5%
18,Cc1oc(-c2ccccc2)nc1Cn1c(SCc2cccc(C(F)(F)F)c2)nc2cccnc21,3.89%
19,O=[S+]([O-])(c1ccc2c(c1)OCCO2)N1CCN([S+](=O)([O-])c2c(Cl)cc(Cl)cc2Br)CC1,0.0145%
20,CCc1ccc(NC(=O)c2cc(S(=O)(=O)N3CCCC(C)C3)cn2C)cc1 (stereo not given),3.74%
21,CCc1cccc(C)c1Nc1c(-c2ccc(N(C)C)cc2)nc2ncccn12,51.7% (active)
22,Cc1cccc(-n2c(C)cc(/C=N\NC(=O)c3cccs3)c2C)c1,36.3% (active)
